Experiments:
Conditions in all cases: Compound Concentration (nM):1000
[1] = test system: T1, RSK3(Kin.Dom.1-N-terminal)
T1 construct: gene RPS6KA2

[2] = test system: T2, RSK3(Kin.Dom.2-C-terminal)
T2 construct: gene RPS6KA2

[3] = test system: T3, RSK4(Kin.Dom.1-N-terminal)
T3 construct: gene RPS6KA6

[4] = test system: T4, RSK4(Kin.Dom.2-C-terminal)
T4 construct: gene RPS6KA6

S6K1 = test system: T5, S6K1
T5 construct: gene RPS6KB1

SBK1 = test system: SBK1
SGK2 = test system: SGK2
SGK3 = test system: SGK3
SGK = test system: T6, SGK
T6 construct: gene SGK1

SIK2 = test system: SIK2
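Also: KINOMEscan scanMAX binding as percent activity remaining versus control; lower means stronger binding.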

Compound	Percent Control [1] [%]	Percent Control [2] [%]	Percent Control [3] [%]	Percent Control [4] [%]	Percent Control (S6K1) [%]	Percent Control (SBK1) [%]	Percent Control (SGK2) [%]	Percent Control (SGK3) [%]	Percent Control (SGK) [%]	Percent Control (SIK2) [%]
CCc1ccc(Oc2nccc(-c3c(-c4ccc(F)cc4)ncn3C3CCNCC3)n2)cc1 [SB-242719]	92	94	93	79	93	100	100	77	100	66
CCS(=O)(=O)c1ccc(OC)c(Nc2ncc(-c3cccc(OC)c3)o2)c1 [GW580509X]	100	100	94	100	100	100	100	91	100	91
COc1cc2ncn(-c3cc(O[C@H](C)c4ccccc4Cl)c(C(N)=O)s3)c2cc1OC [GSK237701A]	100	90	45	94	68	83	87	75	90	65
Nc1ncnc2occ(-c3ccc(NC(=O)Nc4cc(C(F)(F)F)ccc4F)cc3)c12 [GW770249X]	66	59	87	100	21	100	100	83	100	100
COc1cc(/C=N/Nc2ncnc3[nH]ncc23)ccc1O [GW578748X]	100	100	45	100	40	16	40	7.1	1.5	83
O=C(Nc1n[nH]c2nc(-c3ccc(O)cc3)c(Br)cc12)C1CC1 [SB-725317]	96	100	19	100	100	100	100	88	100	100
COc1cccc(-n2ncc3c(N/N=C/c4ccncc4)ncnc32)c1 [GW784752X]	100	98	94	100	93	63	83	77	57	75
Cl.O=C(Nc1ccc(Oc2ccc3[nH]c(NC(=O)c4ccccc4)nc3c2)cc1)Nc1cc(C(F)(F)F)ccc1F [GW709042A]	100	100	99	100	52	100	100	90	100	100
COc1ccc2c(-c3ccnc(Nc4cccc(OC(F)(F)F)c4)n3)cnn2n1 [GW810372X]	100	99	99	100	87	100	100	79	100	100
C/C(Nc1ccc(S(N)(=O)=O)cc1)=C1/C(=O)Nc2ccccc21 [GW335962X]	83	82	47	86	60	100	71	26	21	90
Cl.O=C(Nc1ccc(Oc2ccc3[nH]c(NC(=O)c4ccco4)nc3c2)cc1)Nc1cc(C(F)(F)F)ccc1F [GW683134A]	92	100	100	100	43	100	100	100	100	100
Cl.O=C(O[C@H]1CN[C@H](C#Cc2cc3ncnc(Nc4ccc5c(cnn5Cc5ccccc5)c4)c3s2)C1)N1CCOCC1 [GSK200398A]	92	89	80	83	100	100	97	99	99	69
COc1ccccc1-c1cc(/C=C2\C(=O)Nc3ncc(Br)cc32)cc(Br)c1O [GW442130X]	100	100	100	100	100	95	85	94	71	100
CN1CCN(C(=O)c2ccc(NC(=O)Nc3ccc(N(C)c4ccnc(Nc5ccc(CS(C)(=O)=O)cc5)n4)cc3)cc2)CC1.Cl [GW830263A]	84	89	74	84	37	65	73	79	57	56
NS(=O)(=O)c1ccc(N/N=C2\C(=O)Nc3ccc(C(=O)NCc4ccncc4)cc32)cc1 [GW300657X]	100	80	56	80	78	37	81	12	36	100
NS(=O)(=O)c1ccc(N/N=C2\C(=O)Nc3ccc(Cl)cc32)cc1 [GW280670X]	100	100	99	100	98	100	100	77	100	100
COc1ccc2[nH]c3c4[nH]c5ccc(OC)cc5c4c4c(c3c2c1)C(=O)NC4=O [GW296115X]	28	69	5.8	61	21	95	46	8.1	6.8	9.9
COc1cc(C=NNc2ncnc3c2cnn3-c2ccccc2)ccc1O [GW513184X]	100	100	90	100	100	100	66	85	50	61
CCn1c(-c2nonc2N)nc2c(C#CC(C)(C)O)nc(OCCNC)cc21.Cl [GSK949675]	99	100	100	100	100	96	100	92	94	90
CN(C)c1cc2c(Nc3ccc4c(cnn4Cc4ccccc4)c3)ncnc2cn1 [GW282974X]	100	93	75	74	95	100	99	99	98	71

Compound	Percent Control [1] [%]	Percent Control [2] [%]	Percent Control [3] [%]	Percent Control [4] [%]	Percent Control (S6K1) [%]	Percent Control (SBK1) [%]	Percent Control (SGK2) [%]	Percent Control (SGK3) [%]	Percent Control (SGK) [%]	Percent Control (SIK2) [%]
COc1cc2ncnc(Nc3ccc4c(cnn4Cc4ccccc4)c3)c2cc1OC.Cl [GW282449A]	100	100	92	100	100	100	100	100	100	68
COc1ccc(COc2ccc(Cc3cnc(N)nc3N)cc2OC)cc1 [GW632580X]	79	89	98	93	85	100	95	72	100	93
Cc1cc(O)cc(C)c1/C=C/c1cncc(C(N)=O)c1 [GW435821X]	100	100	96	100	100	100	100	84	100	53
NS(=O)(=O)c1ccc(N/N=C2\C(=O)Nc3ccc(C(=O)NCCc4c[nH]cn4)cc32)cc1 [GW300660X]	100	100	45	100	76	100	100	12	26	100
COc1cccc(-c2c[nH]c3c(N/N=C/c4ccncc4)ncnc23)c1 [GW814408X]	100	100	49	100	84	83	38	59	22	17
COC(=O)Nc1nc2ccc(Oc3ccc(NC(=O)Nc4cc(C(F)(F)F)ccc4F)cc3)cc2s1.Cl [GW693917A]	65	91	76	79	54	100	80	78	87	68
CC1=C(C(=O)Nc2ccc3[nH]ncc3c2)C(c2ccc(Cl)c(Cl)c2)CC(=O)N1 (stereo not shown) [GSK299115A]	100	89	69	80	67	73	81	48	72	87
COc1cc(N2CCN(C(C)C)CC2)ccc1Nc1nc(Nc2ccc(F)cc2C(=O)NC[C@@H](O)CO)c2cc[nH]c2n1 [GSK1392956A]	67	72	55	86	94	64	100	91	99	100
NS(=O)(=O)c1ccc(N/N=C2\C(=O)Nc3ccc(-c4cnco4)cc32)cc1 [GW276655]	100	87	61	90	100	76	76	53	38	100
CC1=C(C(=O)Nc2ccc3[nH]ncc3c2)C(c2ccc3ccccc3c2)CC(=O)N1 (stereo not shown) [GSK270822A]	84	100	67	95	67	48	69	42	69	86
Cl.O=S1CCN(Cc2ccc(-c3ccc4ncnc(Nc5ccc(OCc6ccccc6)c(F)c5)c4c3)o2)CC1 [GW576924A]	100	100	97	100	97	100	100	78	100	81
CN(C)CCNC(=O)Nc1ccc(N(C)c2ccnc(Nc3ccc(CS(C)(=O)=O)cc3)n2)cc1.Cl [GW830900A]	100	94	74	87	85	95	80	84	48	73
CCS(=O)(=O)c1ccc(OC)c(Nc2ncc(-c3cccc(F)c3)o2)c1 [GW621970X]	100	100	100	100	93	100	100	98	100	63
COc1cc(C)c(N(C)C(=O)CN(C)C)cc1Nc1nc(Nc2cccc(F)c2C(N)=O)c2cc[nH]c2n1 [GSK2219385]	79	90	75	82	100	100	92	92	92	100
Cl.c1ccc(Cc2nc3ccc(Nc4ncnc5ccccc45)cc3[nH]2)cc1 [GR269666A]	100	100	100	98	100	100	100	81	100	82
COc1ccc2cc(-c3c(-c4ccncc4)nc(-c4ccc(S(C)(=O)=O)cc4C)n3C)ccc2c1 [SB-633825]	98	100	60	83	66	78	59	73	94	100
NS(=O)(=O)c1ccc(Nc2ncc(-c3ccccc3)o2)cc1 [GW572399X]	100	100	96	100	100	100	93	60	48	100
CC(C)COC(=O)c1ccc2c(c1)/C(=C/Nc1ccc(S(N)(=O)=O)cc1)C(=O)N2 [GW416981X]	100	100	43	100	65	71	79	18	31	94
C[C@@H](Oc1cc(-n2cnc3ccc(OC4CCN(C)CC4)cc32)sc1C(N)=O)c1ccccc1Cl [GSK579289A]	48	67	19	80	62	62	100	84	90	100
O=C1Nc2ccc(C(=O)c3ccco3)cc2C1=Cc1cc(Cl)c(O)c(Cl)c1 [GW406108X]	74	51	53	32	74	100	100	74	83	100

— paper PMC7826789 (International Journal of Molecular Sciences, 2021)
